Most compounds without a hit are left out; they make up all but 1.8% or so of the library.
PriA SSB inh: K. pneumoniae PriA-SSBct interaction inhibition | inhibition, % at 33 µM | actives 0.6% (n = 430,000) | AlphaScreen SSBct-PriA binding, biotinylated peptide; in the data active = inhibition mostly above about 37%, no sharp cut-off; inactive = mostly below about 20%;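 note: plate controls were negative control peptide for no effect and reference peptide for full effect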
PfHsp40 yeast: restores yeast growth despite PfHsp40 toxicity; S. cerevisiae expressing PfHsp40, growth rescue, ATP luminescence; growth rescue, % at 12.5 µM; actives 0.68% (n = 340,000); AID 504582; in the data active = growth rescue above about 28%, passing the limit was not always enough;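 note: yeast W303a lacking pdr1 and pdr3 grown in galactose medium; growth measured after three days at 30 °C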
MazF activator: MazEF (E. coli) toxin RNase activation | FAM/BHQ RNA-DNA oligo cleavage fluorescence, 5 h | actives 0.32% (n = 350,000) | activation, % at 20 µM | P0AE70; in the data active = activation above about 50%
Target sequence (P0AE70 whole entry, looked up): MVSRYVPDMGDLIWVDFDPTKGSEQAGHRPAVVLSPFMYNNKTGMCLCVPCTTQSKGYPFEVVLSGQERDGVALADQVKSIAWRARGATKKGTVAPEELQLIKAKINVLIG
PrPC surface inh: reduces human prion protein on the cell surface; inhibition, % at 13.8 µM; AID 720596; actives 0.43% (n = 370,000); cell surface PrPC, TR-FRET read-out; in the data active = inhibition above about 24%; note: 0% = median of the test wells and 100% = reference compound wells
PrP 5UTR inh: inhibition of PrP 5' UTR reporter expression; cell-based PrP 5' UTR mRNA reporter, plate reader; inhibition, % (test concentration not listed); actives 0.35% (n = 340,000); in the data active = inhibition above about 52%; note: 0 = median of the neutral control wells
* hit, by the source's call; i = inactive; · = no result given.

SMILES | PriA SSB inh | PfHsp40 yeast | MazF activator | PrPC surface inh | PrP 5UTR inh
O=S(=O)(N/N=C1/CCCc2ccccc21)c1ccc(Br)cc1 | · | 1 | -2 | 4 | -1
CC(C)COCc1ccc(O)c2ncccc12 | 84* | · | -7 | -2 | 17
CCc1ccc(C(C)NC(=S)NC2CCCCC2)cc1 (stereo not given) | -30 | 83* | 2 | · | -14
CC(C)CC(N)c1csc(Nc2ccccn2)n1 (stereo not given) | · | · | · | 10 | ·
O=C(c1ccc(-n2cccc2)cc1)N1CCN(Cc2csc(-c3ccccc3)n2)CC1 | 29* | · | · | · | ·
COc1ccc(-c2csc(NC(CO)c3nc4ccccc4n3Cc3ccc(C)cc3)n2)cc1 (stereo not given) | 13 | -1 | -4 | 4 | -12
CC(C)CC(NC(=O)C(NC(=O)OC(C)(C)C)C(C)C)C(=O)NC(CCC(=O)OCc1ccccc1)C(N)=O (stereo not given) | -12 | -1 | -3 | -2 | -18
CCOc1ccccc1NC(=O)CC1Nc2cc(C)c(C)cc2NC1=O (stereo not given) | 8 | 49* | 12 | 4 | -15
CCCS(=O)(=O)c1c(S(=O)(=O)CCC)c2c(C)cccn2c1C(=O)N/N=C/c1cc(O)cc(O)c1 | · | 452* | 6 | 19 | -4
CCN(CC)c1ccc2nc3ccccc3[n+](CC)c2c1 | 42* | -1 | 6 | · | -3
COc1ccccc1OCCNc1ccc(S(=O)(=O)N2CCCC2)cn1 | 2 | 0 | 167* | -6 | -14
Cc1cccc(N2CCN(C(=O)c3ccncc3)CC2)c1C | -12 | -1 | 3 | 6 | -27
Cc1cc(C)cc(-n2ccnc2SCC(=O)Nc2ccc(F)cc2F)c1 | 47* | · | · | · | ·
Cc1ccc(S(=O)(=O)N(CC(=O)N/N=C\c2cccs2)c2cccc3cccnc23)cc1 | · | -2 | 51* | -6 | -12
O=C(C1CC1)N1CC(Oc2cccnc2)C1 | -1 | · | · | · | ·
COc1cc(/C=C/[N+](=O)[O-])ccc1OC(=O)c1cc2ccccc2oc1=O | 4 | 118* | -15 | -9 | -17
CCOC(=O)C1CCCN(CC(O)COc2ccccc2)C1 (stereo not given) | -18 | · | · | · | ·
O=C(NCCn1cnc2ccsc2c1=O)c1cc(C2CC2)on1 | 38* | · | · | · | ·
Cc1cc2occ(CC(=O)N(C)CC(=O)Nc3ccc(F)cc3)c2cc1C | -6 | 0 | -9 | 1 | -7
O=C1/C(=C/c2ccco2)Oc2c1ccc1c2CN(Cc2ccccn2)CO1 | 97* | · | · | · | ·
O=C(NCCCN1CCOCC1)c1ccc2ccccc2c1 | -2 | -2 | 0 | -7 | -17
CCCNC(=S)NC1CCCC1 | -2 | -1 | 10 | 2 | -22
O=C(COc1ccc(Cl)cc1Cl)Nc1cccc(-c2nc3cccnc3s2)c1 | -16 | · | · | · | ·
CCOC(=O)c1cnc(-n2nc(C)cc2C)nc1NCCc1ccccc1 | -19 | 65* | 4 | 9 | -12
Cc1cc(C)nc(NC(=O)/C=C/c2ccccc2Cl)n1 | -10 | 1 | 3 | -10 | -37
SMILES | PriA SSB inh | PfHsp40 yeast | MazF activator | PrPC surface inh | PrP 5UTR inh
O=C1c2cccc3cccc(c23)C(=O)N1CC1CCN(CC(O)COc2ccc3ccccc3c2)CC1 (stereo not given) | 45* | -1 | -34 | -21 | 2
Cc1cc(C(=O)NN)c(C)o1 | -7 | 1 | 0 | 5 | -5
CS(=O)(=O)N1CCN(c2ccc(-c3ccccn3)nn2)CC1 | 77* | · | · | · | ·
CC1CCCN(C2=C(NS(=O)(=O)c3ccc(Br)cc3)C(=O)c3ccccc3C2=O)C1 (stereo not given) | 0 | 0 | 8 | -47 | -26
COc1ccc(NC(=O)C(c2cc3c(cc2[N+](=O)[O-])OCO3)N(C)Cc2ccccc2)cc1 (stereo not given) | 47* | 2 | 0 | 6 | -7
O=C(Nc1ncc([N+](=O)[O-])s1)c1ccc2c(c1)OCO2 | 1 | -4 | -6 | -15 | 69*
COc1cc(C(=O)N2CCC3(CC2)NCCc2[nH]cnc23)cc(OC)c1OC | -3 | 0 | 1 | 2 | 1
Cn1cccc1C(O)CCNC(=O)c1csc(-c2ccccc2)n1 (stereo not given) | 14 | · | · | · | ·
COC(=O)C1=C(C(=O)OC)[C@@H]2N(C)c3ccccc3[C@@]23C[C@@H](C(=O)OC)N(C(=O)CC(C)C)C3=N1 | 13 | -1 | 3 | 10 | -6
NC(=O)c1ccc(NCC2CCCO2)c([N+](=O)[O-])c1 (stereo not given) | 3 | 0 | -3 | -38 | -6
COC(=O)[C@@H]1C[C@@]2(O)[C@H](O)[C@H](O)[C@H](O)C[C@H]2N1Cc1cc(OC)cc(OC)c1 | -2 | 0 | 2 | 4 | -18

Source: PubChem (several laboratories)
